# Screens from PubChem.
# SMARCA2 activ – SMARCA2 (BRM) function activators, primary screen, cell-based, luminescence, high throughput | activation, % at 9.1 µM | 1% of 370,000 active | MG213 cells, MMTV-luciferase reporter, dexamethasone, overnight | AID 652017, 2013; in the data active = activation above about 7.8%;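 also: 0% = vehicle wells and 100% = reference activator wells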
# DAX1 inh-1 – DAX1 (NR0B1) inhibitors, primary screen, cell-based, HEK293, Gal4-DAX1, luciferase luminescence; Nuclear receptor subfamily 0 group B member 1 (Homo sapiens), P51843; HEK293 Gal4-DAX1 luciferase reporter; inhibition, % at 6.75 µM; 0.99% of 340,000 active; AID 504766, 2011;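 active = inhibition above the mean over all tested compounds plus 3 SD, cut at about 4.2% in these data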;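 also: 0% = DAX1-transfected cells with DMSO and 100% = empty-vector control cells with DMSO; inhibition shows as a rise in luminescence from relieved DAX1 repression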
# ssDAF12 agonist – S. stercoralis DAF-12 nuclear receptor activators, primary screen, cell-based, luminescence, HEK293, GRIP1 co-expression, lit1-tk-luc. Nuclear hormone receptor DAF-12 (Strongyloides stercoralis). 1% of 370,000 active. HEK293 ssDAF-12/GRIP1 lit1-tk-luc reporter; % of 3 µM dafachronic acid response. activation, % at 6.8 µM;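 active = activation above the mean over all tested compounds plus 3 SD, cut at about 0.9% in these data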;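 also: 0% = DMSO-only wells and 100% = 3 µM delta7-dafachronic acid wells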
# hgDAF-12 ag – H. glycines DAF-12 receptor agonists, primary screen, cell-based, luminescence, HEK293, GAL4 fusion, UAS-luciferase; Nuclear hormone receptor DAF-12 (Heterodera glycines), GAL4 fusion; HEK293 GAL4-hgDAF12 UAS-luciferase reporter, agonist luminescence; normalized to butyrate control; activation, % at 6.8 µM; 1.8% of 370,000 active; AID 687014, 2013;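 active = activation above a cutoff set at the mean of all screened compounds plus 3 SD, cut at about 10% in these data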;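 also: 0% = DMSO wells and 100% = sodium butyrate wells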
# hcDAF12 agonist – H. contortus DAF-12 nuclear receptor activators, primary screen, cell-based, luminescence, HEK293, lit1-tk-luc reporter | HEK293 hcDAF-12 lit1-tk-luc reporter; 0% DMSO, 100% Δ7-dafachronic acid | 1.4% of 370,000 active | AID 652067, 2013 | activation, % at 6.8 µM;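 active = activation above the mean of all tested compounds plus 3 SD, cut at about 5.5% in these data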;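 also: 100% = response to 3 µM Δ7-dafachronic acid high control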
# DAX1 inh-2 – DAX1 (NR0B1) inhibitors on StAR promoter, primary screen, cell-based, luminescence, SF-1 (NR5A1), full-length DAX-1; HEK293T StAR-luciferase reporter, SF-1/DAX-1 repression relief; inhibition, % at 6.8 µM; 1.1% of 370,000 active;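 active = inhibition above the mean over all tested compounds plus 3 SD, cut at about 3.6% in these data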;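 also: 0% = DAX-1 cells with DMSO and 100% = cells lacking DAX-1 with DMSO; higher inhibition means more luminescence from relief of DAX-1 repression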
# DAX1 conf – DAX1 (NR0B1) inhibitors relieving SF-1 repression, confirmation, cell-based, luminescence, HEK293T, full-length DAX-1, SF-1 activated StAR promoter; HEK293T StAR-promoter luciferase reporter, SF-1/DAX-1 repression; 87% of 2,400 active; shares compounds with DAX1 inh-2; inhibition, % at 6.8 µM;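 active = inhibition above the average of every tested compound plus 3 SD, cut at about 3.8% in these data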;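 also: 0% = DAX-1 cells with DMSO and 100% = no DAX-1 control cells with DMSO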
# Target sequence (P51843 whole entry, looked up): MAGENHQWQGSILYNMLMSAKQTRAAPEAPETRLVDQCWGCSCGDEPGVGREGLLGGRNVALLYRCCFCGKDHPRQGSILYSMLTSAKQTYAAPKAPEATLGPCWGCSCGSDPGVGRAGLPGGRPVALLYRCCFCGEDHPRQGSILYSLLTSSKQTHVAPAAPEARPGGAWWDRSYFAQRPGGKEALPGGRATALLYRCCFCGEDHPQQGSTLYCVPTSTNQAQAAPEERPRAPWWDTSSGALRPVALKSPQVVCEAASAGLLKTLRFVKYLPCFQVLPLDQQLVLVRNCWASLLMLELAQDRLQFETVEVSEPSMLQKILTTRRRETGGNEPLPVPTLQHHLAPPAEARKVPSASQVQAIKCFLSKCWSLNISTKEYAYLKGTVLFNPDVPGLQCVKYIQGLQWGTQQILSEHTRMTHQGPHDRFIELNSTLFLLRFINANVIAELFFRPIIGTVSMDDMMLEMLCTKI
# SF1 mutant ctr – StAR reporter signal changes without DAX1, counter-screen for DAX1 inhibitor project, cell-based, luminescence, AF-2 mutant SF-1, transactivation; AID 652136, 2013; shares compounds with DAX1 inh-2; inhibition, % at 6.8 µM; HEK293 StAR-luciferase, SF-1 AF2 mutant; 78% of 2,400 active;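 active = inhibition above the mean of all tested compounds plus 3 SD, cut at about 3% in these data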;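 also: 0% = DAX-1 transfected cells with DMSO and 100% = cells without DAX-1 with DMSO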
# Starred values were filed as active, the others as inactive; · = not tested or not shown. Compounds with a hit are over-represented: about 4.8% of the library has one in this group of screens.
SMILES,SMARCA2 activ,DAX1 inh-1,ssDAF12 agonist,hgDAF-12 ag,hcDAF12 agonist,DAX1 inh-2,DAX1 conf,SF1 mutant ctr
Brc1ccc2nc(-c3ccc(CN4CCC5(CC4)CNc4ccccc45)cc3)c(-c3ccccc3)nc2c1,-1,·,0,4,1,0,·,·
Cc1ccc(C)c(OCC(=O)OCc2csc(CC(=O)Nc3ccccc3C)n2)c1,-3,0,-1,1,1,0,·,·
COc1ccc(O)c(C(=O)CC(=O)c2cccnc2)c1,13*,4,0,10,2,6.5*,7.3*,6.9*
O=C(CSc1nnc(-c2ccc(F)cc2)o1)NC1CCCCC1,-5,1,-2,-1,-2,1,·,·
CC(C)[C@@H](C)/C=C/[C@@H](C)[C@H]1CC[C@@H]2[C@]1(C)CCC1[C@]23C=C[C@]2(C[C@@H](O)CC[C@]12C)N(c1ncc(C(F)(F)F)cc1Cl)O3 (stereo partly drawn),0,·,0,0,1,0,·,·
Clc1cccc(-c2nc3ccc(Br)cn3c2Cc2ccccc2)c1,4,·,-1,4,1,6.7*,4.6*,1
CCCCOCCCNC(=O)C[C@@H]1C(=O)N(Cc2ccc(OC)cc2)/C2=C/CCCCC[C@@]21C(=O)OCC,-3,·,0,-2,-2,0,·,·
COC(=O)CC#C[C@H](C)[C@@H](NS(=O)(=O)c1ccc([N+](=O)[O-])cc1)C(C)(C)C,-5,·,-1,1,0,1,·,·
O=C(CSc1nnc(-c2ccccn2)n1-c1ccccc1)c1ccc2c(c1)OCO2,-5,·,-2,-2,-2,0,·,·
c1nc(NCC2CCCO2)c2cc(-c3ccc4c(c3)OCO4)ccc2n1 (stereo not drawn),·,·,-1,2,1,·,·,·
O=C(Nc1ccc(S(=O)(=O)N2CCCC2)cc1)c1cccc(OC(F)F)c1,-2,-1,-1,-4,-3,-3,·,·
COc1ccc(C(CNC(=O)c2ccc(C)c(S(=O)(=O)Nc3ccccc3OC)c2)N2CCCC2)cc1 (stereo not drawn),5,1,-1,3,2,5.3*,6.2*,5.3*
Cc1ccsc1C(=O)OCC(=O)c1cc(C)n(C)c1C,0,-3,0,3,5,4.8*,6.0*,-1
CCN(CC)C(=O)CC[C@H]1CC[C@]2(CCCN(Cc3nccs3)C2)O1,-5,·,-1,-1,-3,0,·,·
CCOc1ccccc1N1C(=O)CC(Sc2ccccc2N)C1=O (stereo not drawn),2,1,-1,0,0,0,·,·
CCOC(=O)C1CSCCS(=O)(=O)N1Cc1ccc(C)cc1 (stereo not drawn),6,·,-1,-2,0,1,·,·
CCCCOC(=O)NC(NCC(O)c1ccccc1)(C(F)(F)F)C(F)(F)F (stereo not drawn),-2,-1,-1,-1,-2,1,·,·
c1ccc(Cn2ccc3ccc(-c4ccc5ccn(Cc6cccc(-c7ccsc7)c6)c5c4)cc32)cc1,-2,·,-1,2,1,-1,·,·
COc1cccc(OCc2nc3ccccc3[nH]2)c1,3,2,0,10,3,5.5*,6.3*,7.0*
Cc1ccc(C)c(OCc2cc(C(=O)N3C[C@@H](C)O[C@@H](C)C3)no2)c1,6,2,-1,9,1,4.6*,4.8*,4.2*
Cc1ccc(Cn2cc(CN3[C@H](Cc4ccccc4)COc4cc(Br)ccc4S3(=O)=O)nn2)cc1,1,·,-2,3,0,0,·,·
CN1CCN(C(=O)c2ccc3c(Cl)c4c(nc3c2)CCCC4)CC1,0,0,-1,1,0,5.8*,4.8*,2
Cc1ccc(C(=O)O/N=C(\N)c2ccc(Br)cc2)cc1,3,-2,-1,3,0,0,·,·
Clc1ccc(-c2nnc(SCc3nc4ccccc4[nH]3)o2)c(Cl)c1,1,0,0,-1,2,-1,·,·
O=C(CCc1ccccc1)N[C@H]1[C@@H](OC(=O)c2cnccn2)CCC[C@]12C(=O)N(Cc1ccccc1)c1ccccc12,-4,·,-1,-1,-1,0,·,·
SMILES,SMARCA2 activ,DAX1 inh-1,ssDAF12 agonist,hgDAF-12 ag,hcDAF12 agonist,DAX1 inh-2,DAX1 conf,SF1 mutant ctr
CCCCNC(=O)C[C@@H]1C(=O)N(CCc2ccc(Cl)cc2)/C2=C/CCCCC[C@@]21C(=O)OCC,-3,·,-2,1,0,0,·,·
Cc1cnc(NC(=O)CCCNC(=O)c2ccc(Cl)cc2)s1,2,2,0,5,4,5.5*,3,3.2*
COC(CNC(=O)[C@H](Cc1c[nH]c2ccccc12)NC1(C(=O)NC2CCCCC2)CCCCC1)OC,·,·,-2,2,0,·,·,·
O=C(Nc1nnc(C2CC2)s1)c1cc2ccccc2o1,2,2,0,13*,3,6.1*,7.3*,4.8*
O=C(c1ccc(Cl)c(Cl)c1)N1CCN(c2ccnc3cc(Cl)ccc23)CC1,·,·,-3,-8,-6,·,·,·
CCCn1nnc(NC(=S)NC(=O)c2cccs2)n1,0,0,-1,1,3,1,·,·
CCn1cc(C(=O)N2CCN(c3ccc(F)cc3)CC2)c2cc(OC)c(OC)cc2c1=O,0,-1,-1,2,0,0,·,·
CC(=O)Nc1ccc(S(=O)(=O)Nc2nc3ccc(C)cc3s2)cc1,3,-1,0,4,0,0,·,·
COc1ccc(-c2ccc(NC(=O)c3ccc(Br)o3)cc2)nn1,5,1,0,4,0,5.2*,5.6*,4.2*
Cc1ccc(C)c(N2CCN(C(=O)CCc3nc(-c4cccc(Cl)c4)no3)CC2)c1,0,2,1,10,4,5.1*,5.8*,3.6*
